SW480 rerep: A quantitative high throughput screen for small molecules that induce DNA re-replication in SW480 colon adenocarcinoma cells. Potency, µM (series often up to 46.1 µM), without a hit: at the highest dose re-replication activation, actives largely listed as activators. hit rate 1.8% among 340,000. AID 624297, 2012. SW480 DNA re-replication, Hoechst DNA content imaging, 48 h; also: % of control where 0% means no effect; nearly all actives have a fitted effect of over 55% in size
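Image-based read-out: total Hoechst fluorescence of nuclei (405 nm excitation, 500-530 nm emission), with hits raising the fraction of high-intensity nuclei. SW480 colon cells incubated 48 hr with compounds at 37 C.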
KB-V1 MDR tox: qHTS assay for MDR1-selective chemotherapeutics: Primary screen using the drug-selected MDR subline cells KB-V1 | hit rate 3.4% among 400,000 | Potency, µM (titrated, usually from 46.1 µM), hits mostly cytotoxic | KB-V1 MDR cells viability, CellTiter-Glo, 72 h; also: % is scaled to controls: 0 for no effect and ±100 for the full control effect; nearly all actives have a fitted effect of over 60% in size
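Readout: CellTiter-Glo luminescence, 10 min after addition. Cells: KB-V1 MDR subline, 72 h at 37 degrees C with compound. Analysis: corrected, normalized data fitted to concentration-effect curves.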
MCF10A rereplic: A quantitative high throughput screen for small molecules that induce DNA re-replication in MCF 10a normal breast cells; MCF 10A DNA re-replication, Hoechst nuclear intensity, 48 h; Potency, µM (highest dose often 46.1 µM), for inactives: at the highest dose activity, positive = re-replication, usual class: activators; hit rate 2.9% among 350,000; AID 624296, 2012; also: % of control where 0% means no effect; nearly all actives have a fitted effect of over 50% in size
HT1080 IDH1KD tx: qHTS for induction of synthetic lethality in tumor cells producing 2HG: qHTS for the HT-1080-IDH1KD cell line; HT-1080 IDH1 knockdown viability, ATP luminescence, 48 h; Potency, µM (doses to about 46.1 µM), for the others: at the top dose activity, negative = toxicity, actives largely listed as cytotoxic; hit rate 2% among 360,000; AID 686971, 2013;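 also: 0% = DMSO wells and -100% = cell-free medium wells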
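Assay cells: HT-1080 with IDH1 knockdown, 750 per well, RPMI/5% FBS. Exposure: 48 h at 37 °C following 2 h pre-incubation. Read: CellTiter-Glo luminescence; fitted concentration-response, curve class assigned.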
HT1080-NT tox: qHTS for induction of synthetic lethality in tumor cells producing 2HG: qHTS for the HT-1080-NT fibrosarcoma cell line; HT-1080-NT fibrosarcoma viability, CellTiter-Glo ATP luminescence, 48 h; AID 686970, 2013; hit rate 1.6% among 360,000; Potency, µM (titrated, usually from 46.1 µM), for inactives: at the top dose activity, negative = less viability, actives largely listed as cytotoxic;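 also: NT is the 2HG producing partner of a matched IDH1 knockdown line; 0% = DMSO-treated cells and -100% = media-only wells without cells; nearly all actives have a fitted effect of over 55% in size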
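Luminescent CellTiter-Glo readout after 48 hours of compound exposure at 37 degrees C defined viability of HT-1080-NT cells. Activity was normalized to DMSO wells and cell-free media wells; concentration-response curves were fitted and assigned curve classes.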
KB-3-1 tox: qHTS assay for MDR1-selective chemotherapeutics: Primary screen using the parental adenocarcinoma cell KB-3-1. hit rate 1.4% among 400,000. KB-3-1 viability, CellTiter-Glo ATP luminescence, 72 h. AID 1347075, 2019. Potency, µM (highest dose often 46.1 µM), actives largely listed as cytotoxic; also: % is scaled to controls: 0 for no effect and ±100 for the full control effect; nearly all actives have a fitted effect of over 60% in size
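Here the drug-naive KB-3-1 line serves as comparator for MDR sub-line selectivity; cells received compound titrations, 72 h at 37 °C, then CellTiter-Glo readout.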
Starred values were filed as active, the others as inactive; i = inactive; ? = inconclusive; . = no result shown; ! = not confirmed by another sample. Only some compounds are listed: those with a hit (about 7.9% of all), similar ones and a draw of the others. Calls follow the shape of the dose curve; as a rule, active = well fitted curve in the direction sought with a large enough effect; inconclusive = small, poorly fitted or top-dose-only effect, or another doubt; inactive = no such curve, though single readings can be large; an effect the other way counts as inactive or inconclusive. Potency is read from the fitted curve at half-maximal effect.

SMILES | SW480 rerep | KB-V1 MDR tox | MCF10A rereplic | HT1080 IDH1KD tx | HT1080-NT tox | KB-3-1 tox
CCOC(=O)C1=C(c2ccccc2)NC(=S)NC1c1ccc(C)c([N+](=O)[O-])c1 (stereo not given) | ? | 2.9µM* | ? | -16% | -20% | i
Nc1nc(Nc2ccccc2)nc2ccccc12 | -8% | ? | 0% | 21µM* | ? | ?
CC(=O)N1CCN(C(=O)CCNS(=O)(=O)c2ccccc2)CC1 | 15% | i | 1% | 2% | 2% | i
Cc1cccc(OCC(=O)N2CCN(c3nnc(-c4ccccc4)c4ccccc34)CC2)c1 | -3% | ? | 3% | -14% | -4% | i
O=C1CSC2(C(=O)N(Cc3ccccc3F)c3ccccc32)N1c1ccc(F)cc1 (stereo not given) | . | 16µM* | . | . | . | ?
CCSc1nc2c([nH]c3ccccc32)c(=O)n1C | 3% | i | -3% | 23% | 13% | i
Fc1ccc(/C=C\c2nccc3c2[nH]c2ccccc23)cc1 | 18µM* | i | 6.5µM* | 23µM* | ? | i
Cc1ccc(C(=O)NCc2cccc(C(F)(F)F)c2)cc1S(=O)(=O)N1CCCCC1 | -273% | i | -2% | ? | -21% | i
COC(=O)CN1C(=S)N(Cc2ccccc2)C(=O)C1CC(=O)Nc1ccc(Br)cc1 (stereo not given) | ? | i | 18µM* | ? | ? | i
Cc1ccc2nc(-c3ccc(-c4cccc(Cl)c4)cc3)c(NCc3ccccc3)n2c1 | 0.33µM* | i | ? | -11% | -1% | i
COc1ccc(-c2nc(C(N)=O)c3[nH]c(=O)n(-c4cccc(Cl)c4)c3n2)cc1OC | -58% | 7.3µM* | ? | 16µM* | ? | ?
CC(CC(=O)Nc1ccc2c(c1)c(=O)n(C)n2-c1ccccc1)c1ccccc1 (stereo not given) | . | 10µM* | . | 2.9µM* | 3.7µM* | 4.6µM*
COc1ccc(NC(=S)N/C(=N/CS(=O)(=O)c2ccccc2)c2ccccc2)cc1 | ? | i | 16µM* | -5% | 1% | i
O=C1CCN(Cc2ccccc2)CCN1[C@H](CSc1ccccc1)Cc1ccccc1 | -3% | 15µM*! | 4% | -13% | -7% | ?
O=C(CSc1n[nH]c(=O)n1CCc1ccccc1)NC1CCCC1 | . | i | . | 11% | 10% | ?
O=C(N/N=C/c1ccc(Br)s1)c1ccncc1 | 10µM* | i | ? | -16% | -22% | i
COc1ccc(C(=O)c2ccc(OC)cc2OC)cc1 | ? | ? | 16µM* | 12µM* | 23µM* | 15µM*
COc1ccc(C(=O)NCCc2cc3c(OC)ccc(OC)c3[nH]c2=O)cc1OC | 6% | ? | 4% | -26% | ? | i
O=[N+]([O-])c1cc(Br)c(Nc2ccccc2)c([N+](=O)[O-])c1 | ? | 16µM* | ? | 3.3µM* | ? | ?
Fc1ccc(-c2nn3c(C4COc5ccccc5O4)nnc3s2)cc1 (stereo not given) | 0% | ? | 0% | 3% | 2% | i
Oc1ccc(Br)cc1-c1cc(-c2ccccc2Cl)[nH]n1 | 5.2µM* | ? | 25% | -17% | ? | ?
Cc1onc(-c2ccccc2Cl)c1C(N)=O | -7% | i | -6% | 2% | 2% | i
C#CCN(C[C@@H]1[C@@H](OC(=O)NCc2ccccc2F)[C@@H](OC(=O)NCc2ccccc2F)Cn2c(=O)n(CCCCCC)c(=O)n21)S(=O)(=O)c1ccc(C)cc1 | . | i | . | 8% | -2% | i
Cc1cccc(CN(C)CCc2ccccn2)c1 | -14% | i | 2% | 3% | 17% | i

Screening results from PubChem BioAssay.
